For 16 compounds, Potency and outcome results are on record in PubChem BioAssay (Tox21).

“And” between values parts separate entries of the source, which are not always exact repeats. Equal values may be shown once. Records with an inconclusive call do not appear. More than one record can exist for a structure, and the calls need not agree. The source made the active and inactive calls. Unless noted, calls follow the shape of the dose curve; as a rule, active = well fitted curve in the direction sought with a large enough effect in the repeat runs; inconclusive = weak or mixed curves; inactive = no such curve, though single readings can be large; an effect the other way counts as inactive or inconclusive.

The nature of assay [1]: qHTS assay to identify small molecule antagonists of the glucocorticoid receptor (GR) signaling pathway - cell viability counter screen (AID 720693). Also: nearly all actives have a fitted effect of over 55% in size.
The nature of assay [2]: qHTS assay for identifying genotoxic compounds that show differential cytotoxicity against isogenic chicken DT40 cell lines with known DNA damage response pathways - wild type cell line (AID 743012). Also: nearly all actives have a fitted effect of over 60% in size. Also: potency is read from the fitted curve at half-maximal effect. An outline of the steps:
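Viability of DNA repair-proficient chicken DT40 cells was assessed by CellTiter-Glo luminescence following 40 h compound exposure at 37 C/5% CO2.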

A short description of assay [3]: qHTS assay for identifying genotoxic compounds that show differential cytotoxicity against isogenic chicken DT40 cell lines with known DNA damage response pathways - Rev3 mutant cell line (AID 743014). Also: nearly all actives have a fitted effect of over 55% in size. Also: potency is read from the fitted curve at half-maximal effect.
Assay [4] is described as follows: qHTS assay for identifying genotoxic compounds that show differential cytotoxicity against isogenic chicken DT40 cell lines with known DNA damage response pathways - Rad54/Ku70 mutant cell line (AID 743015). Also: nearly all actives have a fitted effect of over 60% in size. Also: potency is read from the fitted curve at half-maximal effect.
Assay [5] can be described thus: qHTS assay to identify small molecule antagonists of the androgen receptor (AR) signaling pathway - cell viability counter screen (AID 743033; also: nearly all actives have a fitted effect of over 45% in size; also: potency is read from the fitted curve at half-maximal effect).
The nature of assay [6]: qHTS assay to identify small molecule antagonists of the androgen receptor (AR) signaling pathway using the MDA cell line - cell viability counter screen (AID 743041; also: nearly all actives have a fitted effect of over 45% in size). An outline of the steps: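 Cytotoxicity counter screen: MDA-kb2 AR-luc cells, compound + R1881, 16 h, 37C, 0% CO2; CellTiter-Fluor added at 15.5 h, fluorescence read after 30 min.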
The nature of assay [7]: qHTS assay to identify small molecule antagonists of the thyroid receptor (TR) signaling pathway - cell viability counter screen (AID 743064). Also: nearly all actives have a fitted effect of over 50% in size. In short, it runs like this:
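Compounds were tested on GH3.TRE-Luc cells in the presence of T3 at 1 nM final. Following 23.5 h at 37 °C, cell viability was quantified by CellTiter-Fluor.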

The nature of assay [8]: qHTS assay to identify small molecule antagonists of the thyroid receptor (TR) signaling pathway (AID 743065). Also: nearly all actives have a fitted effect of over 55% in size. Also: potency is read from the fitted curve at half-maximal effect. An outline of the steps:
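GH3.TRE-Luc rat pituitary cells (two TREs driving luciferase) were dosed with compound, then stimulated with 1 nM T3 (final) for 23.5 h at 37 C. ONE-Glo luminescence was the read-out, with CellTiter-Fluor fluorescence as the cytotoxicity counter-screen.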

Assay [9] has as its system thyroid hormone receptor (rat, GH3 cells). As to the kind of experiment: qHTS assay to identify small molecule agonists of the thyroid receptor (TR) signaling pathway (AID 743066; calls by dose curve).
Assay [10] has as its target Estrogen receptor (Homo sapiens) (UniProt P03372). The experiment in a line: qHTS assay to identify small molecule antagonists of the estrogen receptor alpha (ER-alpha) signaling pathway (AID 743069; active = well fitted curve in the direction sought with a large enough effect in the signal ratio in the repeat runs, not every such curve was filed as active; the % refers to the signal ratio). In short, it runs like this: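 Beta-lactamase FRET fluorescence is read after 2 hr at room temperature with LiveBLAzer B/G substrate. Before that, ER-alpha-bla HEK293 cells sit 4 hr after plating, then receive compound plus 17beta-estradiol and incubate 18 hr at 37C.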

The nature of assay [11]: qHTS assay to identify small molecule antagonists of the estrogen receptor alpha (ER-alpha) signaling pathway - cell viability counter screen (AID 743074; calls by dose curve;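 also: HEK293 cells carrying ER-alpha-UAS-bla reporter stimulated with 17beta-estradiol; nearly all actives have a fitted effect of over 45% in size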).
Assay [12] concerns the target Estrogen receptor (Homo sapiens) (UniProt P03372). As to the kind of experiment: qHTS assay to identify small molecule agonists of the estrogen receptor alpha (ER-alpha) signaling pathway (AID 743075; calls by dose curve;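 also: HEK293 GripTite cells with ER-alpha and UAS-driven beta-lactamase reporter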).
The target is the same in assay [13]. As to the kind of experiment: qHTS assay to identify small molecule agonists of the estrogen receptor alpha (ER-alpha) signaling pathway using the BG1 cell line (AID 743079). Also: nearly all actives have a fitted effect of over 20% in size.
A short description of assay [14]: qHTS assay to identify small molecule antagonists of the estrogen receptor alpha (ER-alpha) signaling pathway using the BG1 cell line (AID 743080; calls by dose curve;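 also: BG1 cells stimulated with 17beta-estradiol alongside compound; series mostly up to about 70 µM; nearly all actives have a fitted effect of over 25% in size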). In short, it runs like this: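 Quantitative HTS on the Tox21 10K library: BG1 cells with endogenous ER-alpha and ERE-luciferase reporter, 17beta-estradiol stimulation, 21.5 h compound exposure, luminescence endpoint with parallel fluorescence cytotoxicity counter-read.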

The nature of assay [15]: qHTS assay to identify small molecule antagonists of the estrogen receptor alpha (ER-alpha) signaling pathway using the BG1 cell line - cell viability counter screen (AID 743081).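 Also: compound given together with 17beta-estradiol as the ER stimulus; nearly all actives have a fitted effect of over 45% in size.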 Also: potency is read from the fitted curve at half-maximal effect.
A further assay has as its target Aromatase (Homo sapiens) (UniProt P11511). The experiment in a line: qHTS assay to identify aromatase inhibitors (AID 743083). Also: series mostly up to about 70 µM; nearly all actives have a fitted effect of over 55% in size.
In assay [16] the target is Androgen receptor (Homo sapiens) (UniProt P10275). As to the kind of experiment: qHTS assay to identify small molecule antagonists of the androgen receptor (AR) signaling pathway (AID 743035; active = well fitted inhibition curve with a large enough effect in the signal ratio in the repeat runs, not every such curve was filed as active; the % refers to the signal ratio). An outline of the steps: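 Reporter HEK293 cells were exposed to compounds and R1881 overnight (16 h, 37C); beta-lactamase activity was then quantified by FRET fluorescence.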
Assay [17] shares this target. As to the kind of experiment: qHTS assay to identify small molecule agonists of the androgen receptor (AR) signaling pathway (AID 743036; active = well fitted activation curve with a large enough effect in the signal ratio in the repeat runs, with a control signal flat, not every such curve was filed as active; the % refers to the signal ratio). An outline of the steps:
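Beta-lactamase under UAS control, stably integrated in HEK293 GripTite cells, reports receptor activation. After 16 h compound treatment, cells received FRET substrate for 2 h at room temperature before fluorescence reading.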

Assay [18] has the same target. As to the kind of experiment: qHTS assay to identify small molecule agonists of the androgen receptor (AR) signaling pathway using the MDA cell line (AID 743040; also: nearly all actives have a fitted effect of over 20% in size). An outline of the steps: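 Luciferase read-out, ONE-Glo, 30 min RT. Cells: MDA-kb2 AR-luc, MMTV promoter with AR and GR response elements. Compound exposure 16 h, 37C, 0% CO2, after 5 h pre-incubation. qHTS agonist mode.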

Assay [19] has the same target. As to the kind of experiment: qHTS assay to identify small molecule antagonists of the androgen receptor (AR) signaling pathway using the MDA cell line (AID 743042; also: nearly all actives have a fitted effect of over 55% in size). In short, it runs like this: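 MDA-kb2 breast carcinoma cells carrying MMTV-luciferase (AR/GR responsive) were co-treated with compounds and the agonist R1881 for 16 h at 37C. Inhibition read as ONE-Glo luminescence; CellTiter-Fluor fluorescence measured in parallel for cytotoxicity.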

Androgen receptor (Homo sapiens), sequence (P10275 whole entry, looked up): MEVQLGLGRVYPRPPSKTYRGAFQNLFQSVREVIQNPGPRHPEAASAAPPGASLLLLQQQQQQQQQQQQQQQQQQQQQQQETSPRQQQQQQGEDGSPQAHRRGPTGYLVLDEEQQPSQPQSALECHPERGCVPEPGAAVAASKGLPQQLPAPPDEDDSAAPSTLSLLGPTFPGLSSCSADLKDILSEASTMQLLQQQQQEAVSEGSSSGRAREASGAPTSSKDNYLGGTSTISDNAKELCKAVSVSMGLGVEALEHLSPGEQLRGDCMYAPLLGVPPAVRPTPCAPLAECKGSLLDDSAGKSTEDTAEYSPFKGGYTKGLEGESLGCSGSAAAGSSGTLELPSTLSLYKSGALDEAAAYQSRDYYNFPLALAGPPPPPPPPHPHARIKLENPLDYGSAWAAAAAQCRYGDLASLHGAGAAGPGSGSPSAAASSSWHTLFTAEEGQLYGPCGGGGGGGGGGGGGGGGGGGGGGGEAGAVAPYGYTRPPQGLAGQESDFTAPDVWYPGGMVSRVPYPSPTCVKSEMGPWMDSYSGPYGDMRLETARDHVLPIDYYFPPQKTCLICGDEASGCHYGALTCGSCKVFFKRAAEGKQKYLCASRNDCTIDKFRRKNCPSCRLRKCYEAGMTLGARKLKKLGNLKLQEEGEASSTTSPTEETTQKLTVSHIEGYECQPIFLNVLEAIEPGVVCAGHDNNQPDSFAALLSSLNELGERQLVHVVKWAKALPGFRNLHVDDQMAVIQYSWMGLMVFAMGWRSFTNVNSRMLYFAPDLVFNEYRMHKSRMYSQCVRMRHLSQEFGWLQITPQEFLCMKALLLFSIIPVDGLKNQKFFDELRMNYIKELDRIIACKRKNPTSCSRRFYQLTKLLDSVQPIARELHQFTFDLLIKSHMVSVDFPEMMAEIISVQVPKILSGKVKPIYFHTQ
Aromatase (Homo sapiens), sequence (P11511 whole entry, looked up): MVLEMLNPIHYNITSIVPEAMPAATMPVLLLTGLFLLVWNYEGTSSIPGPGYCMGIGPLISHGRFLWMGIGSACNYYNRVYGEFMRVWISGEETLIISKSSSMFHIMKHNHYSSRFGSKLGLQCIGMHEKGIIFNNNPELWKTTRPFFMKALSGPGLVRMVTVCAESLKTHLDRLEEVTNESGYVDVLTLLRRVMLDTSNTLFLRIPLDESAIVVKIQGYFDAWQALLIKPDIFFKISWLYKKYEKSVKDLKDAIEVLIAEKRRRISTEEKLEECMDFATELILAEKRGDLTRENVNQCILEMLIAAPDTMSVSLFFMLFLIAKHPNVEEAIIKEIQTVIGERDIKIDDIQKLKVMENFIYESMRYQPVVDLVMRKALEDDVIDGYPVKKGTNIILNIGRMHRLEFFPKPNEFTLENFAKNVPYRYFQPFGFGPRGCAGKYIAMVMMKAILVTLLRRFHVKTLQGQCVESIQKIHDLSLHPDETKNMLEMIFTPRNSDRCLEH
Estrogen receptor (Homo sapiens), sequence (P03372 whole entry, looked up): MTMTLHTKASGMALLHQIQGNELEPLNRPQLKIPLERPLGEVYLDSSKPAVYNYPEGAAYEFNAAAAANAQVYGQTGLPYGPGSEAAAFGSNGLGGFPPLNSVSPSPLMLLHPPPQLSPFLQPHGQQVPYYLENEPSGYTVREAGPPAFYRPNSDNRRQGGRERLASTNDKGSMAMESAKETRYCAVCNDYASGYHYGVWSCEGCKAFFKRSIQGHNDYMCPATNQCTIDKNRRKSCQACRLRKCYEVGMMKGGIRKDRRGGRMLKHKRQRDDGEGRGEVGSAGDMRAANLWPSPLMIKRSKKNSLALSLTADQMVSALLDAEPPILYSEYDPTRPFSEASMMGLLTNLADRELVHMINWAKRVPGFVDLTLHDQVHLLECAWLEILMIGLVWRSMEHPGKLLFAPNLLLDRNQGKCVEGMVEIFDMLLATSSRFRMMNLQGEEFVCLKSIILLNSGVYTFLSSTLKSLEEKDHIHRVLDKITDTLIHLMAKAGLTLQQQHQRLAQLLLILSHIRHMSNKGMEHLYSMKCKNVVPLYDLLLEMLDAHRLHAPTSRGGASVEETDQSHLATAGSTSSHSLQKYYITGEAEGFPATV

Consider `OC[C@@H](O)[C@H](O)[C@H](O)[C@@H](O)CO`, for which the Potency entry in assay [1], in [2], in assay [3], in [4], in [5] and in [6] was “inactive” in each case. The Potency result in assay [7], in assay [8], in assay [10], in assay [11], in [12] and in assay [13] was “inactive” each time. The Potency result (in assay [14]; in assay [15]; with Aromatase (Homo sapiens)) was “inactive” throughout. The compound was called inactive in assay [9].

As to `O=C1CCCCC1`, the Potency entry in assay [1], in [2], in assay [3], in [4], in assay [5] and in assay [6] was “inactive” each time. In addition, the Potency result in assay [7], in assay [10], in assay [12], in assay [13], in assay [14] and in assay [15] was “inactive” in each case. The Potency entry in the assay with Aromatase (Homo sapiens) was “inactive”. Further, the call in [16], in [17], in assay [18], in assay [19] and in assay [9] was inactive.

For `CCCCC(CC)COC(=O)CCCCCCCC(=O)OCC(CC)CCCC` (stereo not given), the Potency entry in assay [1], in assay [2], in assay [3], in assay [4], in assay [5] and in [6] was “inactive” throughout. Further, the Potency entry in assay [7], in [8], in assay [11] and in assay [15] was “inactive” throughout. Moreover, the result in [9] was inactive.

Turning to `O=C(O)c1cc(-c2ccccc2)nc2ccccc12`, the Potency result in assay [1], in assay [2], in [3], in assay [4], in [5] and in [6] was “inactive” throughout. In addition, the Potency entry (in [7]; in assay [8]; in [11]; in assay [15]; with Aromatase (Homo sapiens)) was “inactive” in each case. Also, the call in assay [16], in assay [17], in assay [18], in assay [19] and in assay [9] was inactive.

In the case of `Cc1ccc(C(=O)O)o1`, the Potency result in assay [1], in assay [2], in [3], in assay [4], in assay [5] and in assay [6] was “inactive” in each case. The Potency entry (in [7]; in assay [8]; in assay [11]; in assay [15]; with Aromatase (Homo sapiens)) was “inactive” throughout. Moreover, the outcome in assay [9] was inactive.

In the case of `CC1Cc2ccccc2N1NC(=O)c1ccc(Cl)c(S(N)(=O)=O)c1` (stereo not given), the Potency entry in assay [1], in [2], in assay [3], in assay [4], in assay [5] and in [6] was “inactive” throughout. Further, the Potency entry in assay [7], in [10], in [11], in assay [12], in assay [13] and in assay [14] was “inactive” throughout. In addition, the Potency result (in [15]; in the assay with Aromatase (Homo sapiens)) was “inactive” each time. Moreover, the compound was classed as inactive in [9].

Consider `CCCCCCC(C)(C)S`, for which the Potency result in [1], in [2], in [3], in assay [4], in assay [5] and in [6] was “inactive” in each case. The Potency entry (in assay [7]; in assay [8]; in [11]; in [15]; in the assay with Aromatase (Homo sapiens)) was “inactive” throughout. Further, in assay [9], the compound was called inactive.

`C=C(C)C(=O)OCCCCCCCCCCCC`: the Potency entry in assay [1], in assay [2], in assay [3], in [4], in assay [5] and in assay [6] was “inactive” each time. Further, the Potency result in assay [7], in assay [10], in assay [11], in [12], in assay [13] and in assay [14] was “inactive” throughout. Besides, the Potency entry (in assay [15]; with Aromatase (Homo sapiens)) was “inactive” each time. Further, the call in assay [9] was inactive.

`CC(C)Cc1ccccc1`: the Potency result in assay [1], in assay [2], in assay [3], in assay [4], in assay [5] and in [6] was “inactive” in each case. The Potency entry in assay [7], in [8], in assay [10], in assay [11], in [12] and in assay [13] was “inactive” each time. In addition, the Potency result (in assay [14]; in assay [15]; with Aromatase (Homo sapiens)) was “inactive” in each case. In addition, in assay [9], the result was inactive.

`CC(C)(N=C=O)c1cccc(C(C)(C)N=C=O)c1`: the Potency entry in [1], in assay [2], in assay [3], in assay [4], in assay [5] and in [6] was “inactive” in each case. In addition, the Potency entry (in [7]; in assay [11]; in assay [15]; in the assay with Aromatase (Homo sapiens)) was “inactive” in each case. In addition, the compound was classed as inactive in assay [9].

As to `S=c1nc[nH]c2nc[nH]c12`, the Potency entry in assay [1], in [4], in assay [6], in assay [7], in assay [12] and in [13] was “inactive” in each case. The Potency result (in assay [15]; in the assay with Aromatase (Homo sapiens)) was “inactive” in each case. For the same compound, the Potency was 23.7 µM (active) in assay [2], 53.1 µM (active) in assay [3] and 5.36 µM (active) in assay [5]. The compound was called inactive in assay [9].

Take `OC1CCCC1`: the Potency entry in [1], in assay [2], in assay [3], in assay [5], in assay [6] and in assay [7] was “inactive” throughout. The Potency result in assay [8], in [10], in assay [11], in assay [12], in [13] and in [14] was “inactive” each time. Moreover, the Potency result (in assay [15]; with Aromatase (Homo sapiens)) was “inactive” each time. The compound was called inactive in assay [9].

With `O=C(c1cc(O)c(O)c(O)c1)c1ccc(O)c(O)c1O`, the Potency result in [1], in assay [5], in assay [6], in assay [10], in assay [11] and in [12] was “inactive” each time. In addition, the Potency entry (in assay [13]; in [14]; with Aromatase (Homo sapiens)) was “inactive” throughout. In addition, the Potency was 48.4 µM (active) and 13.7 µM (active) in assay [2]; 30.5 µM (active) and 13.7 µM (active) in assay [3]; 30.5 µM (active) and 13.7 µM (active) in assay [4]; 43.1 µM (active) and 68.6 µM (active) in assay [8]; 68.4 µM (active) and 61.1 µM (active) in [15]. Further, the compound was called inactive in [9].

Regarding `CC[Si](OC(C)=O)(OC(C)=O)OC(C)=O`, the Potency result in [1], in [2], in assay [3], in assay [4], in assay [5] and in assay [6] was “inactive” in each case. Further, the Potency entry in [7], in [10], in assay [11], in assay [12], in [13] and in assay [14] was “inactive” each time. The Potency result (in assay [15]; in the assay with Aromatase (Homo sapiens)) was “inactive” in each case. Besides, in assay [9], the compound was classed as inactive.

For `CC1=C(CC(=O)O)c2cc(F)ccc2/C1=C\c1ccc(S(C)=O)cc1` (stereo not given), the Potency result in assay [1], in [5], in [6], in assay [7], in assay [11] and in [15] was “inactive” in each case. In the assay with Aromatase (Homo sapiens), the Potency result was “inactive”. Also, the Potency result in assay [2] is “inactive and 68.6 µM (active)”; in [3], 6.86 µM (active); in assay [4], “inactive and 24.3 µM (active)”. Moreover, the outcome in [9] was inactive.

For `CC(=O)Nc1ccc(C(=O)O)cc1`, the Potency result in assay [1], in [2], in [3], in [5], in assay [6] and in assay [7] was “inactive” each time. The Potency entry in assay [8], in assay [10], in [11], in assay [12], in assay [13] and in [14] was “inactive” each time. The Potency result (in [15]; with Aromatase (Homo sapiens)) was “inactive” throughout. Moreover, the result in assay [9] was inactive.
